Experimental data: PubChem BioAssay AID588 (National Center for Advancing Translational Sciences (NCATS), 2007)
About 25 (0.04%) of roughly 59,000 compounds were called active. No rule for the calls is given here. Many of the other results were omitted from the sample, so actives are more common in it than they were.

Assay: qHTS Assay for Spectroscopic Profiling in Resorufin Spectral Region
Details: Compound fluorescence, resorufin region 547/598 nm, buffer
Text: NIH Molecular Libraries Screening Centers Network [MLSCN] NIH Chemical Genomics Center [NCGC] […] Occasionally, the artifactual effect may originate from the compound#s own spectral or other biophysical properties which generally tend to track its assay concentration. Pre-screening/profiling the library with respect to the compounds# spectral properties should help one exclude false positives early on. While the most informative fluorescent profiling data set is obtained by performing a full excitation and emission scan of each well by using a monochromator-based plate reader, such an approach is practical only on a very limited scale as scanning each well requires long time. An alternative approach, applied here, is to perform plate reader scans using selected excitation and emission wavelength pairs to generate a multidimensional relational database that correlates compound concentration and the respective relative fluorescence intensity at a given wavelength set. A standard curve of resorufin present on each plate as six-point concentration series, was used to compute a normalized fluorescence response, termed dye-equivalent concentration, for each compound at each concentration.
NCGC Assay Protocol Summary: Buffer: 100 mM Tris buffer, pH 8.0 Dye standard plate: The wells in columns 1 through 4 of a Kalypsys polypropylene 1536-well compound plate were filled with standard solutions of fluorophore corresponding to the spectral region of interest. Solutions of resorufin were placed in the following wells: M1, N1: 3 mM, M2, N2: 300 uM, M3, N3: 30 uM, M4, N4: zero (DMSO), O1, P1: 3 uM, O2, P2: […], O3, P3: 300 nM, O4, P4: zero (DMSO). Assay Steps: Six uL of buffer were dispensed to 1536-well Greiner black plates. Compounds and dye standards (23 nL) were transferred via Kalypsys PinTool. The plates were incubated for 15 min at room temperature, and then read on ViewLux (Perkin-Elmer) High-throughput CCD imager using 547 nm and 598 nm excitation and emission filter set. Keywords: NIH Roadmap, MLSCN, MLI, MLSMR, qHTS, NCGC, Resorufin, Fluorescent Profiling.

Max dye-equivalent concentration, inactive:
CCOc1c(OC)cc(C2C(C#N)=C(N)Oc3n[nH]c(-c4ccncc4)c32)cc1OC (stereo not drawn)
COc1ccc(-n2ncc3c(N4CCc5ccccc54)ncnc32)cc1
C=CCn1c(COc2ccccc2C)nnc1SCC(=O)O
COc1ccc(CN2C(=O)CN=C2Nc2ccc(C)cc2C)cc1
Cc1cc(N2C(=O)c3ccc(C(=O)NCc4ccccc4)cc3C2=O)no1
O=c1[nH]nc(CSCc2ccccc2Cl)[nH]1
COCCNC(=O)C(c1ccc(C)o1)N(Cc1cccs1)C(=O)c1snc(C(N)=O)c1N (stereo not drawn)
Cc1cccc(-n2c(N)cc(=O)nc2SC(C)C(=O)NC2CCCCC2)c1 (stereo not drawn)
CN(C(=O)CSc1nnnn1-c1ccccc1)C1CCCCC1
COc1ccc2c(CC(=O)Nc3nnc(C4CC4)s3)coc2c1
Cc1ccc(NC(=O)NCC(c2cccnc2)N2CCOCC2)cc1 (stereo not drawn)
CCOCCc1c(O)nc(SCC(=O)NCc2ccco2)[nH]c1=O
CCC(C)(C)n1nnnc1C(c1ccccc1OC)N1CCSCC1 (stereo not drawn)
CCNc1ncc2nc(CCc3ccccc3)c(=O)n(-c3ccc(OC)cc3)c2n1
O=C(Cn1c(=S)nc2ccccn21)N1CCc2ccccc2C1
Cc1cc(C)cc(OCc2nnc(SCC(=O)OC3CCCCC3)o2)c1
CCCCOc1ccc(C(C)(O)CCN2CCOCC2)cc1 (stereo not drawn)
Cc1ccc(C)n1C(Cc1ccccc1)C(=O)O (stereo not drawn)
O=C(NCCCN1CCN(c2ccccc2F)CC1)C1CCC(=O)N1C1CCCCC1 (stereo not drawn)
COc1ccccc1N1CCN(C(=O)c2c(-c3c(Cl)cccc3Cl)noc2C)CC1
O=C(CSc1nc2ccccc2[nH]1)c1cccs1
CNc1ncnc2ccc(-c3cccc(NS(C)(=O)=O)c3)cc12
O=C1CSC(=O)N1CCOCCN1C(=O)CSC1=O
CC(=O)OCc1cc(=O)n(C)c(=O)n1C
COC(=O)c1ccc(NC(=O)CSc2nnc(CNc3ccc(OC)cc3)n2C)cc1
COc1ccc2[nH]c3ccc(OC)cc3c2c1
COc1cc(OC)c(C(=O)NC2CC(C)(C)NC(C)(C)C2)cc1OC
CCOc1ccccc1/C=c1\sc2nc(-c3ccco3)nn2c1=O
O=C(CN1CCOCC1)Nc1ccc(NC(=O)CN2CCOCC2)c(Cl)c1
OCCCNCc1ccccn1
COc1cccc2cc(C(=O)N(C)C)c(=O)oc12
Cc1ccc(N2CCN(c3ccc(C)cc3)C2c2ccccn2)cc1
O=c1[nH]c(=O)n([C@H]2C[C@H](O)[C@H](CO)O2)cc1Br
O=C(c1ccco1)N1CCC[C@@]2(CCN(Cc3nccs3)C2)C1
Cc1nn2c3cc(N4CCOCC4)ccc3nc2c2ccccc12
C[N+]1(CCNC(=O)/C=N/O)CCCCC1
Cc1cc(C)c2nc(N3CCCC3)c(C#N)cc2c1
CCCOc1ccccc1-c1nc(SCCC(=O)O)n[nH]1
CCCCn1c(SCc2ncc(-c3ccccc3)o2)nc2cc(S(N)(=O)=O)ccc21
N#CC1=C(N)Oc2n[nH]c(CSc3ccccc3)c2C12C(=O)Nc1ccccc12 (stereo not drawn)
O=C(Nc1ccccc1)c1cccnc1Nc1ccccc1
Cc1nc2cnc(N3CCN(C)CC3)nc2n(CCC#N)c1=O
Cc1cc(C)c2[nH]c(=O)c(C(c3nnnn3Cc3ccc4c(c3)OCO4)N3CCCC3)cc2c1 (stereo not drawn)
Cc1ccc(S(=O)(=O)N2CCC(C(=O)N[C@@H](C)C(=O)NCCc3ccccc3)CC2)cc1
Nc1cc(=O)nc(SCc2ccccc2)n1Cc1ccco1
CCOC(=O)N1CCN(C(=O)c2nn(-c3ccc(C)cc3)c(=O)c3c2c2ccccc2n3C)CC1
NCCNCC1CCNCC1
COc1ccc(CCn2c(NCCCN3CCOCC3)nc3c2c(=O)[nH]c(=O)n3C)cc1
O=C(NCCCN1CCOCC1)c1cc(-c2ccc(Cl)cc2)on1
COc1ccccc1N(C(=O)Cn1nnc2ccccc21)C(C(=O)NCc1ccco1)c1ccc(C)o1 (stereo not drawn)
O=C(CCCN1C(=O)CCC1=O)Nc1ccc(Cl)c(C(F)(F)F)c1
CCOc1ccc(Cn2c(SCCCCC#N)nc3c2c(=O)n(C)c(=O)n3C)cc1OCC
CN(C)c1ccc(-c2nc(NCCN3CCOCC3)c3ccccc3n2)cc1
